Sampled rows, rich in hits. Any-hit rate of the full collection: about 3.6%.
GDH-TPI counter-1 = GDH-TPI coupling enzyme inhibitors, primary screen, artefact control for M. tuberculosis FBA inhibitor project, biochemical, absorbance, full deck; GDH-TPI coupled enzyme counterscreen, NADH absorbance; inhibition, % at 4.8 µM; actives 1.2% (n = 360,000); AID 588335, 2011; in the data active = inhibition above about 30%;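 note: 0% = DMSO wells and 100% = wells lacking the enzyme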
Mtb bLac sens = beta-lactam sensitization of Mtb H37Rv, H37Rv | AID 434955, 2010 | inhibition, % at 25 µM | actives 0.27% (n = 330,000) | M. tuberculosis H37Rv growth with meropenem, percent inhibition; call rule not given here;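 note: growth measured after seven days incubation then overnight dye step; 0% = bacteria only wells and 100% = bacteria with antibiotic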
VHR inh abs = VHR1 phosphatase inhibitors, primary screen, biochemical, absorbance, uHTS | Dual specificity protein phosphatase 3 (Homo sapiens), P51452 | recombinant VHR phosphatase, pNPP absorbance | inhibition, % at 13.3 µM | actives 0.52% (n = 290,000); in the data active = inhibition above about 50%
Target sequence (P51452 whole entry, looked up): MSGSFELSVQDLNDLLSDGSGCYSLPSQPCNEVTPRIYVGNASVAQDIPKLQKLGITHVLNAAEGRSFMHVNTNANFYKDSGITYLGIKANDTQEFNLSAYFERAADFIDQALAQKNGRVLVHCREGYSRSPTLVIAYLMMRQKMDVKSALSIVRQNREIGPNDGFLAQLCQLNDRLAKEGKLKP
Mtb hypoxia inh = PubChem AID 1159583; fluorescence inhibition, % (test concentration not listed); M. tuberculosis hypoxia-regulated fluorescent reporter, fluorescence; actives 0.1% (n = 300,000); in the data active = fluorescence inhibition mostly above about 23%, no sharp cut-off; inactive = mostly below about 17%
FBA Mtb inh = Mtb FBA enzyme inhibitors, primary screen, biochemical, fluorescence, strain H37Rv | Fructose-bisphosphate aldolase (Mycobacterium tuberculosis (strain ATCC 25618 / H37Rv)), … | purified M. tuberculosis FBA, fluorescence read-out | inhibition, % at 1 µM | actives 2.3% (n = 360,000) | AID 588726, 2011;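 note: 0% = vehicle and 100% = reference inhibitor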
Target sequence (P9WQA3 whole entry, looked up): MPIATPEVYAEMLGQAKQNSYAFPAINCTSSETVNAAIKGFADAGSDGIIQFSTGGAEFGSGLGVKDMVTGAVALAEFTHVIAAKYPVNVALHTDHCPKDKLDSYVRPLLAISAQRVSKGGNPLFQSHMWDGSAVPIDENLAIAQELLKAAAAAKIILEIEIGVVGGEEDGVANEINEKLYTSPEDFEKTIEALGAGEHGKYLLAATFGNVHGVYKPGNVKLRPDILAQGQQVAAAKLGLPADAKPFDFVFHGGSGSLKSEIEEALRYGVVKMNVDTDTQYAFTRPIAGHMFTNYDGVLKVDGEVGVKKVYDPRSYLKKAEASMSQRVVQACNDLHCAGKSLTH
Mtb FBA confirm = M. tuberculosis aldolase blockers, biochemical, fluorescence, strain H37Rv, confirmation | shares compounds with FBA Mtb inh | purified M. tuberculosis FBA, fluorescence read-out | inhibition, % at 1 µM | actives 78% (n = 5,600);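 note: 0% = vehicle wells and 100% = reference inhibitor wells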
GDH-TPI counter-2 = GDH-TPI coupling enzyme inhibitors, artefact control for M. tuberculosis FBA inhibitor project, biochemical, fluorescence, high throughput; shares compounds with FBA Mtb inh; GDH-TPI coupled enzyme counterscreen; inhibition, % at 1 µM; actives 81% (n = 5,600); in the data active = inhibition above about 10%
Starred values were filed as active, the others as inactive; ? = inconclusive; . = not tested or not shown; + = active, no number. Cut-off read from the data, not from the text of the source, unless noted: active = inhibition above about 27%; inactive = the rest.

SMILES | GDH-TPI counter-1 | Mtb bLac sens | VHR inh abs | Mtb hypoxia inh | FBA Mtb inh | Mtb FBA confirm | GDH-TPI counter-2
CN1C(=O)CSc2ccc(NC(=O)NCc3ccc(F)cc3)cc21 | 4 | 7 | -5 | 0 | 1 | . | .
COc1ccc(CCn2c(N)c(C#N)c3nc4ccccc4nc32)cc1OC | 10 | -1 | -2 | . | 16 | . | .
CCCCN1CC(C)C(CC(=O)NCc2ccccc2)C1=O (stereo not given) | . | . | . | 11 | . | . | .
COc1ccc(C=NNC(=O)C2(O)c3ccccc3-c3ccccc32)cc1 | . | . | . | 6 | . | . | .
O=S(=O)(Cc1ccccc1)N1CCN(C2Cc3ccccc3C2)CC1 | 9 | 0 | 6 | 6 | 29* | + | +
O=C(c1cccn2c(=O)c3ccccc3nc12)N1CCN(Cc2ccc3c(c2)OCO3)CC1 | 20 | 1 | 29 | 11 | 23 | . | .
CCc1ccc(C(=O)C[n+]2cccc3cc(OC)ccc32)cc1 | 6 | 12 | 26 | 19 | 41* | 26 | 20*
CCCOc1ccc(-c2cn3ccccc3n2)cc1[N+](=O)[O-] | 14 | 7 | 40 | 6 | 4 | . | .
COC(=O)C1=CN(Cc2ccc(C)cc2)C=C(C(=O)OC)C1c1cc(OC)c(OC)c(OC)c1 | 12 | -2 | 14 | 8 | 33* | 91* | 73*
CCC1(c2ccc(F)cc2)NC(=O)N(CC(=O)Nc2ccc(-c3nc4ccc(C)cc4s3)cc2)C1=O (stereo not given) | 23 | 56 | -6 | 2 | 41* | + | 150*
Cc1cc2nc(/C=C/c3nc4cc(C)c(C)cc4[nH]3)[nH]c2cc1C | 8 | 4 | 95 | . | 37* | 150* | 85*
COc1ccc(C2CC(c3ccccc3)=NN2S(=O)(=O)c2ccccc2)cc1 (stereo not given) | 5 | 8 | 25 | -6 | 2 | . | .
COc1ccc(/C=C/c2c(-c3cccc(C)c3)oc3ccc(N4CCOCC4)cc23)cc1 | 27 | -15 | . | . | 35* | 103* | 98*
COc1cc(C2CC=C(C(=O)O)C(c3ccc(Cl)cc3)N2S(=O)(=O)c2ccc(C)cc2)cc(OC)c1OC (stereo not given) | . | . | . | 11 | . | . | .
O=C(Nc1ccccc1)/C(=C\c1cccs1)NC(=O)c1ccccc1 | 23 | 4 | 0 | -7 | -1 | . | .
Cc1cc(NC(=O)CCCS(=O)(=O)c2nc(-c3cccs3)cc(C(F)(F)F)n2)no1 | 39* | 90 | 11 | . | 52* | 68* | 52*
Cc1ccc(C=NNC(=O)CNC(=O)c2ccc(S(=O)(=O)N(C)C)cc2)o1 | . | . | . | -18 | . | . | .
Brc1ccc(OCc2nnc3n2CCC3)cc1 | 6 | 81 | 13 | 36* | 2 | . | .
COc1ccc2ccc(=O)oc2c1CC(O)C(C)(C)O (stereo not given) | 14 | -6 | 10 | . | 66* | 4 | -5
Cc1cccn2c(=O)c3cc(C(=O)NCCc4ccccc4)c(=N)n(Cc4ccco4)c3nc12 | -2 | 89 | 5 | -1 | 30* | + | +
O=C(CCCN1C(=O)/C(=C\c2cccs2)SC1=S)Nc1ccc(O)cc1C(=O)O | 12 | 9 | -47 | -4 | -13 | . | .
O=C(O)c1cnc2ccccc2n1 | 5 | 5 | 14 | -3 | 33* | 62* | 43*
Cn1c(=O)c2cc(NC(=O)NCc3ccc(F)cc3)ccc2n1C/C=C/c1ccccc1 | 2 | . | . | . | 60* | 26 | 25*
CC(=NNc1nccnc1Cl)c1c(F)c(F)c(F)c(F)c1F | . | . | . | 1 | . | . | .
Cc1nc(Nc2ccccc2)sc1C(=O)Nc1ccccc1 | 18 | 11 | 22 | 17 | -1 | . | .
SMILES | GDH-TPI counter-1 | Mtb bLac sens | VHR inh abs | Mtb hypoxia inh | FBA Mtb inh | Mtb FBA confirm | GDH-TPI counter-2
Nc1nc(=S)c2ncn([C@@H]3O[C@H](CO)[C@@H](O)[C@H]3O)c2[nH]1 | 27 | 2 | . | . | -3 | . | .
Cc1ccc(C=NNC(=O)c2ccccn2)o1 | . | . | . | -3 | . | . | .
CCCn1nc2cc(C(=O)NCCc3cccs3)ccc2c1OCC | 19 | 1 | 5 | 7 | 55* | -6 | -6
O=C(COC(=O)C1COc2ccccc2O1)c1ccc(F)cc1 (stereo not given) | 4 | . | . | . | 2 | . | .
CCS(=O)(=O)Nc1ccc(C2=NN(C(=O)c3ccco3)C(c3ccc(C)cc3)C2)cc1 (stereo not given) | 24 | 15 | 18 | -6 | 3 | . | .
CC1=CC=CN2CC(O)CN=C12 (stereo not given) | 8 | -5 | 5 | -8 | 30* | + | +
Cc1oc(-c2ccccc2Cl)nc1CSCC(=O)NC1CCCC1 | -7 | 9 | 33 | 10 | 1 | . | .
CC1=CC(c2ccccc2)n2nc(N)nc2N1 (stereo not given) | 6 | -7 | . | 17 | 53* | 40* | 37*
Cc1nc2c(c(=O)n1CCC1=CCCCC1)c1nc3ccccc3nc1n2N=Cc1ccccc1 | . | . | . | 10 | . | . | .
O=C(C=Cc1cccs1)Nc1ccc(N2CCOCC2)c(S(=O)(=O)Nc2ccccc2Cl)c1 | . | . | . | 2 | . | . | .
CC(C)c1nc2oc3c(NCC4CCCO4)ncnc3c2c2c1CCC2 (stereo not given) | 9 | 43 | 15 | 13 | 57* | 181* | 151*
COc1cc(C=NNC(=O)c2ccncc2)cc(OC)c1OC | . | . | . | 14 | . | . | .
O=C(Nc1ccccc1C(=O)NC1CCCCC1)c1ccco1 | -4 | -1 | 36 | 13 | 1 | . | .
COC(=O)C1CCN(C(=O)c2cc(-c3ccco3)nc3ccccc23)CC1 | 22 | 6 | . | . | 109* | 54* | 43*
COc1cc2c(C#N)c(N3CCN(C)CC3)nc(N)c2c(N)n1 | 14 | 1 | 2 | -5 | 81* | + | +
CCCN(CC(=O)Nc1ccccc1C)C(=O)CCCOc1ccc(Br)cc1 | -3 | 5 | . | 9 | 38* | -2 | -4
CCNC(=O)/C(C#N)=C/c1c(N2CC(C)OC(C)C2)nc2ccccn2c1=O (stereo not given) | 27 | -9 | -10 | . | 3 | . | .
Cc1ccc2cc3cc(C(=O)NCCCN4CCc5ccccc5C4)oc3nc2c1 | 35* | -1 | -4 | . | 70* | 184* | 134*
C=C(Cl)COc1ccc2c(CC)cc(=O)oc2c1 | 8 | 10 | 12 | 13 | 28* | + | +
COc1ccc(C(C(=O)NCC2CCCO2)N(C(=O)c2snc(C(N)=O)c2N)c2ccccc2)cc1OC (stereo not given) | 27 | . | 44 | 3 | 13 | . | .
COc1ccc2c(c1)c1ncn(Cc3ccc(F)cc3)c(=O)c1n2C | 1 | -10 | 31 | -5 | 51* | 3 | -2
COCCCN1CN(S(=O)(=O)c2ccc(Cl)cc2)c2nc3ccccc3nc21 | 27 | -12 | 25 | 19 | 15 | . | .
COc1ccc(/C=N/NC(=O)c2nc(Cl)c(Cl)c(N)c2Cl)cc1COc1ccc(F)cc1F | 24 | 30 | 24 | . | 29* | 4 | -2
C=CCn1c(SCC(=O)N2CCOCC2)nc2sc3c(c2c1=O)CCCC3 | 8 | -4 | 6 | 3 | 2 | . | .

Source: PubChem BioAssay
